CD40 NFkB inh: inhibitors of CD40-induced NF-kB signaling, primary screen, BL2 cells, luciferase reporter, single point; CD40L-induced, 4 h; actives 0.94% (n = 83,000); inhibition, % at 10 µM;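 active means mean inhibition of at least 50% with a set share of replicates also reaching that level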;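 further: 0% = neutral control wells and 100% = IKK inhibitor VII at 50 µM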
* hit, by the source's call; ! = repeats disagree; [ ] = dose if it differs, or a comment. Shown is part of a subset that was picked to be rich in hits.

For O=C1NC(=O)c2c1c1c3ccccc3[nH]c1c1[nH]c3ccccc3c21 the results were CD40 NFkB inh 69.4*[25 µM].
`CC(=O)C1C(N2CC2)CC2C3CC=C4CC(O)CCC4(C)C3CCC21C` (stereo unspecified) gave CD40 NFkB inh 7.2.
Screening Cn1ncnc2c(=O)n(C)c(=O)nc1-2 returned CD40 NFkB inh 86.0*.
`CCN(CC(=O)Nc1ccc(C#N)c(Cl)c1)CC(=O)NC(C)(C)C` gave CD40 NFkB inh 10.1.
Screening O=[N+]([O-])c1ccc(N2CCCC(C(F)(F)F)C2)c2ccncc12 (stereo unspecified) returned CD40 NFkB inh 11.7.
CC(C)NC(=O)N1C[C@@H]2N[C@H](C1)C2c1ccccc1 (stereo partly specified) was read as CD40 NFkB inh -2.9.
For CCC1CCC(C)N(N=O)C1 (stereo unspecified) the results were CD40 NFkB inh 11.0.
For CC(=NNC(=S)N1CC2CCC(CC2)C1)c1nccs1 the results were CD40 NFkB inh 66.2*.
O=C1c2ccccc2-c2cccc3cccc1c23 was read as CD40 NFkB inh -47.0.
`CC(C)(C)c1ccccc1O` gave CD40 NFkB inh 3.0.
Screening ClC1=CCC2CN(CCN3CCCCC3)CC2C1 (stereo unspecified) returned CD40 NFkB inh 0.8.
For CCOC(=O)c1ccccc1C(=O)OCC the results were CD40 NFkB inh -4.5.
S=c1[nH]c2ccccc2[nH]1 was read as CD40 NFkB inh 3.0.
For CN1[C@@H]2CN(S(C)(=O)=O)C[C@H]1C2c1ccccc1 (stereo partly specified) the results were CD40 NFkB inh 3.9.
Screening CS(=O)(=O)N1C[C@@H]2N[C@H](C1)C2c1ccc(Br)cc1 (stereo partly specified) returned CD40 NFkB inh -3.8.
CCN(CC)C(=O)c1ccc(NC(=O)Nc2ccccc2F)cc1 was read as CD40 NFkB inh 83.5*.
For C/C=C/c1ccc([C@H]2[C@@H](CO)N3CCCCN(C(=O)Cc4cccnc4)C[C@H]23)cc1 the results were CD40 NFkB inh 17.6[25 µM].
Screening CCCC12CN3CN(C1)CC(CCC)(C3)C2O (stereo unspecified) returned CD40 NFkB inh 2.9.
Screening Clc1ccccc1C1NCc2ccccc2-n2cccc21 (stereo unspecified) returned CD40 NFkB inh 11.6.
O=C(c1ccccc1)c1cn(CC(=O)N2CCCC2)c2ccccc12 was read as CD40 NFkB inh 5.0.
Screening C[C@@H]1CN([C@@H](C)CO)C(=O)CCCn2cc(nn2)CO[C@@H]1CN(C)C(=O)Oc1cccc2ccccc12 returned CD40 NFkB inh 1.1[25 µM].
`COc1cccc(C(=O)C2CCCN(Cc3ccc4nsnc4c3)C2)c1` (stereo unspecified) gave CD40 NFkB inh 3.6.
For O=C(NC(Cc1ccccc1)C(=O)N1CCC2(CC1)OCCO2)C1CCCCC1 (stereo unspecified) the results were CD40 NFkB inh 10.0.
Screening O=[N+]([O-])c1ccc(N2CCCCC2)c2ncccc12 returned CD40 NFkB inh -8.1.
CC1(C)CC(CCNCc2ccc3c(c2)OCO3)(Cc2ccccc2)CCO1 (stereo unspecified) was read as CD40 NFkB inh 5.1.
`COP(=S)(OC)SCN1C(=O)c2ccccc2C1=O` gave CD40 NFkB inh 32.1*.
`O=C(N[C@H]1CN2CCC1CC2)c1ccc(Cl)cc1` gave CD40 NFkB inh -0.6[25 µM].
COc1ccc(C(=O)N2CCCC2=O)cc1 was read as CD40 NFkB inh -3.4.
For Fc1ccc(CN2CC3NC(C2)C3c2ccc(Br)cc2)cc1 (stereo unspecified) the results were CD40 NFkB inh 3.6.
For Cc1nn(C2CCOC(C)(C)C2)c2c1C(c1ccc3c(c1)OCO3)SCC(=O)N2 (stereo unspecified) the results were CD40 NFkB inh 6.7.

Screens deposited in PubChem BioAssay by Broad Institute.
